For some assays here: Entries with a potency or affinity are not part of this list. Calls of active or inactive are those of the source. Unless noted, the rule behind the calls is not given here.
Legend:
[1] = antimalarial activity against Dd2 strain (AID 2302;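 active = growth inhibition above 50% at the single 2 µM test dose, taken to imply half-maximal potency below 2 µM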;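 note: 0% = DMSO untreated growth and 100% = chloroquine plus artemisinin killed control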); conditions: P. falciparum Dd2 in RBCs, LDH growth readout, 72 h; at 2 µM; active compounds read high
[2] = human hepatoma cell viability loss – ATP luminescence, cytotoxicity control for P. falciparum antimalarial project, primary screen (AID 2303;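 active = inhibition above 50%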;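 note: 0% = DMSO wells and 100% = digitonin-killed cells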); conditions: HepG2 viability, 24-48 h, at 10 µM, active compounds read high
[3] = target: L-lactate dehydrogenase (Plasmodium falciparum (isolate CDC / Honduras)) (UniProt Q27743); assay: PfLDH activity inhibition – cell lysate, 3D7 strain, counter-screen for P. falciparum growth inhibition project (AID 2304);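 note: 0% = vehicle and 100% = reference inhibitor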; conditions: P. falciparum 3D7 crude extract, LDH APAD/NBT absorbance; at 2 µM; active compounds read high
Sequence of L-lactate dehydrogenase (Plasmodium falciparum (isolate CDC / Honduras)) (Q27743 whole entry, looked up): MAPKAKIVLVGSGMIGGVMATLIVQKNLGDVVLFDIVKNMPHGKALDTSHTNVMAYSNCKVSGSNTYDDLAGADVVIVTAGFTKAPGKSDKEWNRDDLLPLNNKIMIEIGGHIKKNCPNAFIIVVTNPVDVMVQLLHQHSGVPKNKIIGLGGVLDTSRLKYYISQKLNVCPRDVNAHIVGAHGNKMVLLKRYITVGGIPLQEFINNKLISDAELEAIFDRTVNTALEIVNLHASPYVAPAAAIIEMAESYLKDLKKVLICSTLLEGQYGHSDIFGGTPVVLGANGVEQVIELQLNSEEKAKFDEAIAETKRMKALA

[4] = inhibition of 3D7 malaria parasite growth – strain 3D7 (AID 2306);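 note: 0% = DMSO wells and 100% = chloroquine plus artemisinin control wells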; conditions: P. falciparum 3D7 erythrocytic growth, LDH absorbance, 72 h; at 2 µM; active compounds read high
[5] = target: Calcium-dependent protein kinase 1 (Plasmodium falciparum (isolate 3D7)) (UniProt P62344); assay: PfCDPK1 kinase inhibitors, biochemical, TCAMS library (AID 1159585; cut-off not given, nearly all actives have IC50 up to about 0.98 µM;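 note: inhibitors leave more ATP so luminescence rises with inhibition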); conditions: recombinant PfCDPK1, Kinase-Glo ATP depletion luminescence
Sequence of Calcium-dependent protein kinase 1 (Plasmodium falciparum (isolate 3D7)) (P62344 whole entry, looked up): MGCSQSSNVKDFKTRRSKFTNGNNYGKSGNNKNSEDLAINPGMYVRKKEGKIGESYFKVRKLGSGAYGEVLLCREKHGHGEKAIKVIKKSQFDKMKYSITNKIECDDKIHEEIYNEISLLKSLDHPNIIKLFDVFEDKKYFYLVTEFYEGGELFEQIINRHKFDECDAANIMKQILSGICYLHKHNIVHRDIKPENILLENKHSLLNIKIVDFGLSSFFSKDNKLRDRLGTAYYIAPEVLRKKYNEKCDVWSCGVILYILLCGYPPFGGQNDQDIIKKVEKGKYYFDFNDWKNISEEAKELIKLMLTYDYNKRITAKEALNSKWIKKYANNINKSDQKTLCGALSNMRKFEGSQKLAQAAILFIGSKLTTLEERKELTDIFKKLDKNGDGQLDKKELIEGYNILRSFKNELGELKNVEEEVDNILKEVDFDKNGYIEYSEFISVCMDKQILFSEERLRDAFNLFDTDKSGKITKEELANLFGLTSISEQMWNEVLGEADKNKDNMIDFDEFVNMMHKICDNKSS

[6] = target: Plasmodium falciparum protein kinase 6 (PK6, PF3D7_1337100) (UniProt Q8IDW1); assay: PfPK6 kinase inhibitors, biochemical, TCAMS library (AID 1159586); conditions: recombinant PfPK6, Kinase-Glo ATP depletion luminescence
Sequence of Plasmodium falciparum protein kinase 6 (PK6, PF3D7_1337100) (Q8IDW1 1-305): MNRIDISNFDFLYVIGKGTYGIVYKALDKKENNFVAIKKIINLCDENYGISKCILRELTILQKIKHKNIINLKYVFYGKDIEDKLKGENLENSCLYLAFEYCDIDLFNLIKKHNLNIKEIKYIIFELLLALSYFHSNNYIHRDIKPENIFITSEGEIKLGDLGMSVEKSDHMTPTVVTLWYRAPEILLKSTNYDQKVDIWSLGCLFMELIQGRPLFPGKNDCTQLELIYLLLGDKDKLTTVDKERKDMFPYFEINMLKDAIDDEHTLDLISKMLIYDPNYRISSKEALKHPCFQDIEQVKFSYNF

[7] = target: Protein kinase 7 (PK7), Plasmodium falciparum 3D7 (PF3D7_0213400) (UniProt Q7YTF7); assay: inhibition of Plasmodium PK7 catalytic activity – biochemical, TCAMS antimalarial set, Kinase-Glo luminescence (AID 1159587); conditions: recombinant PfPK7, Kinase-Glo ATP depletion luminescence
Sequence of Protein kinase 7 (PK7), Plasmodium falciparum 3D7 (PF3D7_0213400) (Q7YTF7 1-343): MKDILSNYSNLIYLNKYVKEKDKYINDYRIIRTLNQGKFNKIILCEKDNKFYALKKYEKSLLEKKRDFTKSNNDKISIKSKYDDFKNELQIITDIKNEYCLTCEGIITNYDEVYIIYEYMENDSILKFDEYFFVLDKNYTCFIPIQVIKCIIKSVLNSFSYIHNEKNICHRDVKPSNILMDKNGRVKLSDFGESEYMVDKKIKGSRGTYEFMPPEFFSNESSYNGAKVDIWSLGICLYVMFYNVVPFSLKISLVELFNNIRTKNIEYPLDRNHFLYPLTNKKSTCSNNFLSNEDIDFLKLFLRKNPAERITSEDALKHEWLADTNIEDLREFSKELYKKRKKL

[8] = target: Calcium-dependent protein kinase 4 (Plasmodium falciparum (isolate 3D7)) (UniProt Q8IBS5); assay: PfCDPK4 kinase inhibitors, biochemical, TCAMS library (AID 1159588; cut-off not given, nearly all actives have IC50 up to about 0.91 µM); conditions: recombinant PfCDPK4, Kinase-Glo ATP depletion luminescence
Sequence of Calcium-dependent protein kinase 4 (Plasmodium falciparum (isolate 3D7)) (Q8IBS5 whole entry, looked up): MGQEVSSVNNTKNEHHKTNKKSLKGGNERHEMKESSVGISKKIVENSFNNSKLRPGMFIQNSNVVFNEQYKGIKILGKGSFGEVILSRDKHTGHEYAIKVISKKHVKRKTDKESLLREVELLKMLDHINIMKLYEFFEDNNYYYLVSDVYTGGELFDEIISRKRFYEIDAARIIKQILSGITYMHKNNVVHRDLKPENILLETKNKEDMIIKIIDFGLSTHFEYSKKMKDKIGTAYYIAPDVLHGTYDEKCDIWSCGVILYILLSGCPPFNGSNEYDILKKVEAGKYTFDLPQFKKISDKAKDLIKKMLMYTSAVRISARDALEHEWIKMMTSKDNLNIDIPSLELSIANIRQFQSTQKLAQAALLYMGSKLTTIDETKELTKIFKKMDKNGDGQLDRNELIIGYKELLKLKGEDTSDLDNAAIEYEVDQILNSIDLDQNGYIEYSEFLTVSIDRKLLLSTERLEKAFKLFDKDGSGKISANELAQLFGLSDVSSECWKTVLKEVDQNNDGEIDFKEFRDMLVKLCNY

Clc1ccc(OCc2ccccc2)c(-c2nc(-c3nc4ccc(Cl)cc4[nH]3)cs2)c1
active: growth inhibition [1] 60% | growth inhibition [4] 99%
inactive: inhibition [2] -9% | inhibition [3] -3% | outcome [5] | outcome [6] | outcome [7] | outcome [8]

COc1ccc(N2CCN(c3nc(N)c4cc(OC)c(OC)cc4n3)CC2C)cc1 (stereo not given)
inactive: growth inhibition [1] 0% | inhibition [2] 8% | inhibition [3] 0% | outcome [5] | outcome [6] | outcome [7] | outcome [8]
active: growth inhibition [4] 95%

Cc1cccc(C(=O)Nc2ccnc(N3CCCN(Cc4cccc(O)c4)CC3)c2)c1
active: growth inhibition [4] 84%
inactive: growth inhibition [1] 13% | inhibition [2] -21% | inhibition [3] 3% | outcome [5] | outcome [6] | outcome [7] | outcome [8]

CCCN1CCN(CCCCNc2c3ccccc3nc3ccccc23)CC1
inactive: growth inhibition [1] 0% | inhibition [2] 34% | inhibition [3] -8% | outcome [5] | outcome [6] | outcome [7] | outcome [8]
active: growth inhibition [4] 100%

Cc1noc(-c2ccc3c(c2)CCN(CCC2CCC(NC(=O)c4cc5ccccc5[nH]4)CC2)CC3)n1 (stereo not given)
inactive: growth inhibition [1] 41% | inhibition [2] 21% | inhibition [3] -7% | outcome [5] | outcome [6] | outcome [7] | outcome [8]
active: growth inhibition [4] 99%

N#CCOc1c(C2CCN(CCCCNC(=O)c3ccc(-c4ccc(C(F)(F)F)cc4)cc3)CC2)ccc2c1CCCC2
inactive: growth inhibition [1] 48% | inhibition [3] 4% | outcome [5] | outcome [6] | outcome [7] | outcome [8]
active: inhibition [2] 59% | growth inhibition [4] 97%

O=c1cc(NCCCNCc2cc(Br)ccc2F)[nH]c2ccccc12
inactive: growth inhibition [1] 14% | inhibition [2] -2% | inhibition [3] 6% | outcome [5] | outcome [6] | outcome [7] | outcome [8]
active: growth inhibition [4] 95%

O=C(NCC1CC1)C1CCN(C(c2ccccc2)c2cc(F)cc(F)c2)CC1 (stereo not given)
active: growth inhibition [1] 95% | growth inhibition [4] 99%
inactive: inhibition [2] -3% | inhibition [3] 9% | outcome [5] | outcome [6] | outcome [7] | outcome [8]

COc1ccc(O)c(Cc2cnc3nc(N)nc(N)c3c2C)c1
inactive: inhibition [3] 5% | outcome [5] | outcome [6] | outcome [7] | outcome [8]
active: growth inhibition [1] 74% | inhibition [2] 56% | growth inhibition [4] 94%

O=C(c1cccs1)N1N=C(c2cccs2)CC1c1cccc([N+](=O)[O-])c1 (stereo not given)
inactive: growth inhibition [1] 27% | inhibition [2] 5% | inhibition [3] -10% | outcome [5] | outcome [6] | outcome [7] | outcome [8]
active: growth inhibition [4] 95%

CCOc1cc(C)ccc1C1CCN(CCCCNC(=O)c2ccc(-c3ccc(Cl)cn3)cc2)CC1
active: growth inhibition [4] 94%
inactive: growth inhibition [1] 8% | inhibition [2] 19% | inhibition [3] -6% | outcome [5] | outcome [6] | outcome [7] | outcome [8]

Cc1cc(N(C)CCN(C)C)nc(Nc2ccc(Cl)cc2)n1
active: growth inhibition [4] 92%
inactive: growth inhibition [1] 14% | inhibition [2] -1% | inhibition [3] -3% | outcome [5] | outcome [6] | outcome [7] | outcome [8]

CCCOc1ccc(-c2nonc2NC(=O)c2ccccc2OC)cc1OCCC
active: growth inhibition [1] 82% | growth inhibition [4] 98%
inactive: inhibition [2] 23% | inhibition [3] -1% | outcome [5] | outcome [6] | outcome [7] | outcome [8]

CCOc1ccc(-c2nonc2NC(=O)c2ccco2)cc1OCC
inactive: inhibition [2] 3% | inhibition [3] -1% | outcome [5] | outcome [6] | outcome [7] | outcome [8]
active: growth inhibition [1] 77% | growth inhibition [4] 97%

Cc1cc(C)c(-c2n[nH]c3c2C(c2cccc(Cl)c2)N(Cc2ccco2)C3=O)c(O)c1 (stereo not given)
inactive: inhibition [2] -3% | inhibition [3] -1% | outcome [5] | outcome [6] | outcome [7] | outcome [8]
active: growth inhibition [1] 89% | growth inhibition [4] 96%

COc1ccc(-c2ccc(NC(=O)c3ccc(Cl)cc3)cc2)cc1CN1CCC(O)CC1
active: growth inhibition [4] 89%
inactive: growth inhibition [1] 15% | inhibition [2] 20% | inhibition [3] 5% | outcome [5] | outcome [6] | outcome [7] | outcome [8]

Cc1cccc2[nH]c(-c3ccc(-c4ccc(CNC(C)C)cc4)cc3)nc12
active: growth inhibition [1] 62% | growth inhibition [4] 99%
inactive: inhibition [2] 12% | inhibition [3] 0% | outcome [5] | outcome [6] | outcome [7] | outcome [8]

O=C(Nc1ccc(Cl)cc1)Nc1ccc2c(c1)N1CCN=C1S2
inactive: inhibition [2] 15% | inhibition [3] -1% | outcome [5] | outcome [6] | outcome [7] | outcome [8]
active: growth inhibition [1] 100% | growth inhibition [4] 99%

CSCCC(C(=O)O)N1C(=O)c2ccccc2C1=O (stereo not given)
inactive: growth inhibition [1] -3% | inhibition [2] -4% | inhibition [3] -1% | outcome [5] | outcome [6] | outcome [7] | outcome [8]
active: growth inhibition [4] 91%

Cc1cccc(-c2nc(Nc3ccncc3)c3cc(N(C)C)ccc3n2)n1
active: growth inhibition [1] 63% | growth inhibition [4] 98%
inactive: inhibition [2] 5% | inhibition [3] -2% | outcome [5] | outcome [6] | outcome [7] | outcome [8]

COc1ccc2nccc(NN=Cc3cccc(C)n3)c2c1
active: growth inhibition [1] 99% | growth inhibition [4] 100%
inactive: inhibition [2] 16% | inhibition [3] 3% | outcome [5] | outcome [6] | outcome [7] | outcome [8]

CCNC(=O)Nc1cccc(-c2cccc(-c3nc4ccc(C(F)(F)F)cc4[nH]3)c2)c1
inactive: growth inhibition [1] 32% | inhibition [3] 2% | outcome [5] | outcome [6] | outcome [7] | outcome [8]
active: inhibition [2] 50% | growth inhibition [4] 91%

Cc1cc(NN=Cc2ccc(F)cc2)c2ccc(F)cc2n1
active: growth inhibition [4] 99%
inactive: growth inhibition [1] 30% | inhibition [2] -7% | inhibition [3] 0% | outcome [5] | outcome [6] | outcome [7] | outcome [8]

Fc1ccc(CN2CCN(c3ncnc4cc(-c5ccccc5)sc34)CC2)cc1
inactive: inhibition [2] 7% | inhibition [3] 4% | outcome [5] | outcome [6] | outcome [7] | outcome [8]
active: growth inhibition [1] 82% | growth inhibition [4] 82%

Cc1ccc(NC(=O)c2ccc(N3CCN(c4ccncc4)CC3)cn2)cc1F
inactive: inhibition [2] 2% | inhibition [3] 2% | outcome [5] | outcome [6] | outcome [7] | outcome [8]
active: growth inhibition [1] 77% | growth inhibition [4] 98%

Cc1cc(NC(=O)NCCN2CCC(NC(=O)c3cccc(Br)c3)C2)c2ccccc2n1 (stereo not given)
inactive: inhibition [2] -2% | inhibition [3] -1% | outcome [5] | outcome [6] | outcome [7] | outcome [8]
active: growth inhibition [1] 60% | growth inhibition [4] 100%

CCOc1ccc(N(CC)S(=O)(=O)c2cc(Br)cc3c2N(C(=O)C2CC2)CC3)cc1
inactive: inhibition [2] -4% | inhibition [3] -5% | outcome [5] | outcome [6] | outcome [7] | outcome [8]
active: growth inhibition [1] 97% | growth inhibition [4] 99%

CC(=O)Nc1ccc(CN(Cc2ccc(C)cc2)Cc2cccc(Oc3ccccc3)c2)cc1
active: growth inhibition [1] 87% | growth inhibition [4] 84%
inactive: inhibition [2] 34% | inhibition [3] 1% | outcome [5] | outcome [6] | outcome [7] | outcome [8]

O=C(NCCCCN1CCC(c2c[nH]c3ccccc23)CC1)c1sc(-c2ccc(C(F)(F)F)cc2)nc1CO
active: growth inhibition [4] 94%
inactive: growth inhibition [1] 3% | inhibition [2] 34% | inhibition [3] 0% | outcome [5] | outcome [6] | outcome [7] | outcome [8]

Nc1ccc(-c2ccc(NC(=O)Nc3cc(C(F)(F)F)ccc3F)cc2)cn1
inactive: growth inhibition [1] 39% | inhibition [2] -6% | inhibition [3] -9% | outcome [5] | outcome [6] | outcome [7] | outcome [8]
active: growth inhibition [4] 99%

CC1(C)CNCc2cc(NC(=O)/C=C/c3ccc(Cl)cc3)ccc21
active: growth inhibition [4] 82%
inactive: growth inhibition [1] 26% | inhibition [2] 23% | inhibition [3] -9% | outcome [5] | outcome [6] | outcome [7] | outcome [8]

N#Cc1ccc(-c2ccc(C(=O)NCCCCN3CC=C(c4ccc5c(c4OCC4CC4)CCCC5)CC3)cc2)cc1
active: growth inhibition [1] 83% | growth inhibition [4] 100%
inactive: inhibition [2] 22% | inhibition [3] 4% | outcome [5] | outcome [6] | outcome [7] | outcome [8]

CCCCCCN1CCC(NCc2cccc(C(F)(F)F)c2)CC1
active: growth inhibition [1] 82% | growth inhibition [4] 103%
inactive: inhibition [2] 18% | inhibition [3] -6% | outcome [5] | outcome [6] | outcome [7] | outcome [8]

Cc1ccc(-c2cc(C(=O)Nc3ccc(S(=O)(=O)N4CC(C)OC(C)C4)cc3)[nH]n2)c(O)c1 (stereo not given)
inactive: inhibition [2] 16% | inhibition [3] -1% | outcome [5] | outcome [6] | outcome [7] | outcome [8]
active: growth inhibition [1] 98% | growth inhibition [4] 91%

Cc1ccc(NC(=S)N2CCCN(CCCCCNC(=O)/C=C/c3ccc(Cl)c(Cl)c3)CC2)cc1Cl
inactive: growth inhibition [1] 5% | inhibition [2] 14% | inhibition [3] 5% | outcome [5] | outcome [6] | outcome [7] | outcome [8]
active: growth inhibition [4] 93%

CCN(CC)CCN(Cc1ccc(-c2ccc(C(F)(F)F)cc2)cc1)C(=O)Cn1c(CCc2cc(F)c(F)cc2F)nc(=O)c2ccccc21
inactive: inhibition [2] 39% | inhibition [3] -4% | outcome [5] | outcome [6] | outcome [7] | outcome [8]
active: growth inhibition [1] 50% | growth inhibition [4] 99%

CN1CCN(Cc2ccc(-c3ccc4c(Nc5ccc(F)cc5Cl)ccnc4c3)o2)CC1
active: growth inhibition [1] 100% | growth inhibition [4] 100%
inactive: inhibition [2] 8% | inhibition [3] -3% | outcome [5] | outcome [6] | outcome [7] | outcome [8]

COc1cc2nc(N3CCN(C(=O)c4cccc(I)c4)CC3)nc(N)c2cc1OC
active: growth inhibition [4] 88%
inactive: growth inhibition [1] 26% | inhibition [2] 11% | inhibition [3] 2% | outcome [5] | outcome [6] | outcome [7] | outcome [8]

CC(C)c1ccc(-c2noc(SCC(=O)N(C)c3ccc(F)cc3)n2)cc1
active: growth inhibition [1] 77% | growth inhibition [4] 84%
inactive: inhibition [2] 7% | inhibition [3] 3% | outcome [5] | outcome [6] | outcome [7] | outcome [8]

CN(C)c1ccc(N=C2N=C(Nc3ccc(N(C)C)cc3)c3ccccc32)cc1
active: growth inhibition [4] 93%
inactive: growth inhibition [1] 20% | inhibition [2] 23% | inhibition [3] -5% | outcome [5] | outcome [6] | outcome [7] | outcome [8]
